Hits are enriched below; roughly 6.8% of the tested compounds scored in any of these assays.
Pf Dd2 inh = P. falciparum Dd2 growth inhibition; SYBR Green, 72 h; active compounds read low; activity change, % at 10 µM; 94,000 tested, 2.3% active; in the data active means activity change below about -80%; inconclusive means no clear call, values can overlap the other calls
T cruzi growth-1 = T. cruzi proliferation inhibition; T. cruzi beta-gal in NIH3T3, GalScreen luminescence, 90 h; inhibition, % at 8.34 µM; 77,000 tested, 5.9% active;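 active means mean inhibition above about 93%, with at least 55% of replicates each passing it, limit read from the data, passing the limit was not always enough; inconclusive means only one of those two conditions holds; inactive means neither condition holds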
C diff growth = blocks growth of Clostridium difficile. Clostridium difficile clinical isolate growth, OD600, 24 h; active compounds read low. growth activity, negative = inhibition, % at 16 µg/mL (by protocol). 86,000 tested, 0.25% active;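 active means mean growth activity at or below -80% and every replicate also at or below -80%; inconclusive means mean at or below -80% but some replicate above -80%; inactive means mean growth activity above -80%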;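 further: 0% = DMSO wells and -100% = levofloxacin 16 µg/mL wells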
T cruzi growth-2 = inhibitors of T. cruzi proliferation | shares compounds with T cruzi growth-1 | inhibition, % at 8.35 µM | 5,600 tested, 72% active | T. cruzi beta-gal in NIH3T3, GalScreen luminescence, 90 h;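 active means mean replicate inhibition above about 95% and at least 55% of replicates individually reaching it, limit read from the data; inconclusive means only one of the two criteria is met; inactive means neither criterion is met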
T cruzi growth-3 = Trypanosoma cruzi proliferation inhibition. inhibition, % at 2.09 µM. shares compounds with T cruzi growth-1. T. cruzi beta-gal in NIH3T3, GalScreen luminescence, 90 h. AID 651740. 5,600 tested, 21% active;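 active means mean inhibition above about 95%, with at least 55% of replicates also reaching it, limit read from the data; inconclusive means meets just one of the two conditions; inactive means meets neither condition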;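 further: plate controls were neutral control median for no effect and positive control median for full effect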
NIH3T3 tox = kills mouse NIH/3T3 fibroblasts; shares compounds with T cruzi growth-1; AID 651742; NIH/3T3 viability, CellTiter-Glo ATP luminescence, 90 h; cytotoxicity (signal decrease), % at 8.35 µM; 5,600 tested, 14% active;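 active means mean signal decrease across replicates above about 35% based on untreated-well scatter, with enough replicates individually passing, limit read from the data; inconclusive means no rule stated though some were filed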;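 further: 0% = median of neutral control wells and 100% = median of positive control wells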
NIH3T3 tox 2 = kills mouse NIH/3T3 fibroblasts | shares compounds with T cruzi growth-1 | NIH/3T3 viability, CellTiter-Glo ATP luminescence, 90 h | inhibition, % at 24.9 µM | 5,600 tested, 56% active | AID 651744;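 active means mean loss of cell viability signal at or above a set limit, and enough replicates individually reaching it; inconclusive means meets only the mean limit or only the replicate share; inactive means meets neither condition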;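 further: 0% = median of neutral control wells and 100% = median of positive control wells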
* hit, by the source's call; ? = inconclusive; / = no result shown.

SMILES | Pf Dd2 inh | T cruzi growth-1 | C diff growth | T cruzi growth-2 | T cruzi growth-3 | NIH3T3 tox | NIH3T3 tox 2
CCCN(C)C[C@@H]1Oc2cc(C#CCC(C)C)ccc2S(=O)(=O)N([C@@H](C)CO)C[C@@H]1C | -26 | 108* | 15 | 110* | 110* | 14 | 104*
CC(C)C#Cc1ccc2c(c1)O[C@H](CN(C)C(=O)C1CCC1)[C@@H](C)CN([C@@H](C)CO)S2(=O)=O | -18 | 103* | / | 111* | 33 | 2 | 51*
Cc1ccc(S(=O)(=O)N2C[C@@H](O)COC[C@H]3O[C@@H](CC(=O)N[C@@H]4CCN(Cc5ccccc5)C4)CC[C@@H]32)cc1 | -34 | 98* | / | 82 | 73 | -16 | -41
Cc1ccc(S(=O)(=O)N2C[C@@H]3O[C@@H](CNS(=O)(=O)c4ccccc4C)CC[C@@H]32)cc1 | -13 | / | 0 | / | / | / | /
COc1ccc(S(=O)(=O)N(C)C[C@@H]2Oc3cc(-c4ccccc4OC)ccc3S(=O)(=O)N([C@@H](C)CO)C[C@H]2C)cc1 | ? | 125* | 7 | 106* | 87 | ? | 51*
CCCNC(=O)C[C@@H]1C[C@H]2c3cc(N(C)C)ccc3O[C@H]2[C@@H](CO)O1 | 10 | 28 | -2 | / | / | / | /
CC(=O)N(C)C[C@@H]1Oc2cc(C#Cc3ccccc3F)ccc2S(=O)(=O)N([C@H](C)CO)C[C@@H]1C | -46 | 67 | -20 | / | / | / | /
O=C(C[C@H]1CC[C@@H](NS(=O)(=O)c2ccccc2)[C@@H](CO)O1)NCCN1CCCCC1 | 19 | 30 | 3 | / | / | / | /
O=C(CC1CC1)N1CC[C@@H]2[C@H]1c1cc(-c3ccc(F)cc3)ccc1N[C@@H]2CO | 6 | 103* | -3 | 102* | 101* | -8 | 82*
O=C(Nc1cc(F)ccc1F)N1CCCCN2[C@H](C1)[C@@H](c1ccc(-c3cccnc3)cc1)[C@@H]2CO | -1 | 70 | -2 | / | / | / | /
C[C@@H]1CN([C@H](C)CO)C(=O)c2cc(NC(=O)Nc3ccc(C(F)(F)F)cc3)ccc2O[C@@H](C)CCCCO[C@H]1CN(C)S(C)(=O)=O | 13 | 57 | -2 | / | / | / | /
CO[C@H]1CN(C)C(=O)c2cc(NS(C)(=O)=O)ccc2OC[C@H](C)N(S(C)(=O)=O)C[C@@H]1C | 16 | -3 | 0 | / | / | / | /
C[C@@H]1CN([C@H](C)CO)C(=O)c2cc(NC(=O)Nc3ccc4c(c3)OCO4)ccc2O[C@@H](C)CCCCO[C@H]1CN(C)S(=O)(=O)c1ccccc1 | -41 | 54 | 4 | / | / | / | /
COc1ccccc1-c1ccc2c(c1)O[C@H](CN(C)S(=O)(=O)c1ccc(F)cc1)[C@H](C)CN([C@H](C)CO)S2(=O)=O | -37 | 102* | 0 | 103* | 84 | 29 | 43*
C[C@@H]1CN([C@H](C)CO)C(=O)c2cc(C#CC3CC3)cnc2O[C@@H]1CN(C)C(=O)CC1CC1 | -7 | 34 | 10 | / | / | / | /
O=C(c1ccccc1)N1CC[C@@H]2[C@@H](CO)Nc3ccc(C#Cc4cccnc4)cc3[C@@H]21 | -4 | 41 | -4 | / | / | / | /
CN1CCN(C(=O)C[C@H]2CC[C@H]3[C@@H](COc4ccc(NC(=O)C5CCCCC5)cc4C(=O)N3C)O2)CC1 | 8 | -3 | 15 | / | / | / | /
COc1cccc(S(=O)(=O)N2CCCCN3[C@H](CO)[C@@H](c4ccc(-c5cccnc5)cc4)[C@@H]3C2)c1 | -20 | 94 | -28 | / | / | / | /
C[C@H](CO)N1C[C@H](C)[C@H](CN(C)Cc2ccc(Cl)c(Cl)c2)Oc2ccc(N(C)C)cc2CC1=O | -13 | ? | 31 | 71 | 12 | -4 | -1
Cc1noc(C)c1S(=O)(=O)Nc1ccc2c(c1)C(=O)N([C@H](C)CO)C[C@@H](C)[C@H](CN(C)Cc1ccc(C(F)(F)F)cc1)OCCCC[C@@H](C)O2 | -67 | 106* | 8 | 88 | 112* | 25 | 105*
O=C(C[C@@H]1C=C[C@@H](NC(=O)NC2CCCCC2)[C@@H](CO)O1)NCc1ccccc1 | 29 | -3 | / | / | / | / | /
Cc1ccc(S(=O)(=O)Nc2ccc3c(c2)C(=O)N(C)[C@H]2CC[C@@H](CC(=O)O)O[C@H]2CO3)cc1 | 4 | 20 | -4 | / | / | / | /
CC(C)NC(=O)N(C)C[C@@H]1Oc2cc(C3=CCCC3)ccc2S(=O)(=O)N([C@H](C)CO)C[C@@H]1C | -24 | 46 | 0 | / | / | / | /
CNC[C@@H]1Oc2ccc(NC(=O)Nc3ccccc3)cc2CC(=O)N([C@H](C)CO)C[C@H]1C | 11 | 29 | -3 | / | / | / | /
CCC(=O)N1[C@@H]2c3ccc(C4=CCCC4)c(=O)n3C[C@@H]2[C@@H](CO)[C@@H]1C(=O)NCc1ccccc1 | -2 | 71 | 2 | / | / | / | /
SMILES | Pf Dd2 inh | T cruzi growth-1 | C diff growth | T cruzi growth-2 | T cruzi growth-3 | NIH3T3 tox | NIH3T3 tox 2
C[C@@H]1CN([C@@H](C)CO)S(=O)(=O)c2ccc(C3=CCCCC3)cc2O[C@H]1CN(C)Cc1ccccc1 | -52 | 121* | / | 93 | 110* | 83* | 104*
COc1ccc(S(=O)(=O)N(C)C[C@H]2OCCCC[C@H](C)Oc3ccc(NC(=O)NC4CCCCC4)cc3C(=O)N([C@@H](C)CO)C[C@@H]2C)cc1 | -75 | 92 | -4 | / | / | / | /
C[C@@H]1CN([C@@H](C)CO)C(=O)c2cc(NC(=O)Nc3ccc(C(F)(F)F)cc3)ccc2O[C@@H](C)CCCCO[C@H]1CN(C)Cc1ccc(C(F)(F)F)cc1 | -68 | ? | 3 | -41 | -40 | 6 | -11
CC(=O)N1CCCCN2[C@H](C1)[C@H](c1ccc(-c3ccc(F)cc3)cc1)[C@@H]2CO | -1 | 41 | -8 | / | / | / | /
CC(=O)N1[C@@H]2c3ccc(C4=CCCC4)c(=O)n3C[C@H]1[C@H](CO)[C@H]2C(=O)N[C@H](C)c1ccccc1 | 3 | 101* | -1 | -16 | 8 | 12 | 4
C[C@@H]1CN([C@H](C)CO)C(=O)c2cc(NC(=O)Cn3cnnn3)ccc2O[C@H]1CN(C)Cc1ccc(C(=O)O)cc1 | 79 | -49 | / | / | / | / | /
C[C@H](CO)N1C[C@H](C)[C@@H](CN(C)Cc2ccc(Cl)c(Cl)c2)Oc2ccc(NS(C)(=O)=O)cc2CC1=O | -13 | ? | 14 | 115* | 82 | 13 | 100*
CC(C)NC(=O)N1[C@@H](C#N)[C@@H](c2ccc(C#CC3CCCC3)cc2)[C@@H]1CO | -8 | 105* | 3 | 101* | 77 | 8 | 27*
COc1ccc(NC(=O)N(C)C[C@H]2Oc3ccc(NC(=O)Nc4ccccc4)cc3C(=O)N([C@@H](C)CO)C[C@@H]2C)cc1 | 34 | -20 | 4 | / | / | / | /
CC(C)CC#Cc1ccc2c(c1)O[C@@H](CN(C)C(=O)C1CCC1)[C@H](C)CN([C@H](C)CO)S2(=O)=O | -49 | ? | 14 | 102* | 80 | -20 | 101*
Cc1noc(C)c1S(=O)(=O)Nc1ccc2c(c1)C(=O)N([C@H](C)CO)C[C@H](C)[C@@H](CN(C)Cc1ccc(C(=O)Nc3ccccc3N)cc1)OCCCC[C@@H](C)O2 | ? | / | 0 | / | / | / | /
C[C@@H]1CN([C@@H](C)CO)S(=O)(=O)c2ccc(C#Cc3ccc(F)cc3)cc2O[C@H]1CN(C)S(=O)(=O)c1ccc(F)cc1 | -68 | 115* | 3 | 103* | 116* | ? | 55*

Screening data: PubChem BioAssay, Broad Institute
